Assay outcomes deposited in PubChem by several laboratories.
eLon inh = E. coli protease La inhibition. P0A9M0. purified E. coli Lon protease, fluorescence polarization. inhibition, % at 7.94 µM. 0.42% of 360,000 active. AID 602123; in the data active = inhibition above about 13%, passing the limit was not always enough;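 also: 0% = enzyme with probe and DMSO and 100% = no enzyme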
RTF Ca sens act = increases calcium sensitivity of human cardiac regulated thin filaments. activation, % at 7.2 µM. IANBD-labeled TnC RTF fluorescence at EC20 calcium; 0% EC20 calcium, 100% full calcium. 0.24% of 340,000 active. AID 493008;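 active = activation above the mean over all tested compounds plus 3 SD, cut at about 30% in these data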;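 also: rise in fluorescence read as greater calcium sensitivity of cardiac thin filaments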
LANA-H2B inh = blocks KSHV LANA binding to histone H2A/H2B; Q9QR71; cell-free LANA-H2A/H2B peptide, fluorescence polarization; inhibition, % (concentration not given with the values); 0.6% of 320,000 active; in the data active = inhibition mostly above about 10%, no sharp cut-off; inactive = mostly below about 6.7%
Keap1 Nrf2 FP = Keap1-Nrf2 (human) interaction inhibition; Keap1 Kelch-Nrf2 peptide fluorescence polarization, 1536-well; inhibition, % at 9.4 µM; 0.15% of 340,000 active; AID 504523; in the data active = inhibition above about 12%;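 also: human Keap1 Kelch domain with fluorescein labeled Nrf2 9mer peptide probe; 0% = neutral control wells and 100% = peptide positive control; higher means more block of Keap1 binding to Nrf2 peptide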
C-LANA FP = inhibitors of KSHV LANA C-terminal domain DNA binding; MBP-C-LANA/FAM-LBS DNA binding, fluorescence polarization; inhibition, % at 9 µM; 0.078% of 340,000 active;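 active = highest replicate inhibition at or above 60% at 9 µM, even if other replicates fall short; inactive = all replicates below 60% inhibition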;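 also: 0% = neutral control wells and 100% = 4 µM acridine orange control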
Cardiac RTF inh = cardiac RTF calcium desensitization; P19429+P45379; IANBD-labeled cardiac RTF, Ca2+ fluorescence; inhibition, % at 7.15 µM; 0.12% of 340,000 active;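 active = inhibition above the mean inhibition of all tested compounds plus 3 SD, cut at about 17% in these data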;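 also: assay run at fixed EC70 calcium of 1.6 mM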
Active calls of the source: *; i = inactive; · = not tested or not shown; + = active, no number; ! = not confirmed by another sample. A selection: hits, their analogues and other compounds. The true share with any hit is near 1.3%.

SMILES | eLon inh | RTF Ca sens act | LANA-H2B inh | Keap1 Nrf2 FP | C-LANA FP | Cardiac RTF inh
CCOc1cc(C(=O)N=c2sccn2C)ccc1OC(F)F | -8 | 0 | 20* | 0 | 1 | -1
Cc1ccc(N=C2NC(=O)/C(=C/c3cn(C)c4ccccc34)S2)cc1C | i | 69* | -12 | -6 | 1 | -44
CN(C)S(=O)(=O)c1ccc2c(c1)/C(=C/c1cc3c([nH]1)CCCC3)C(=O)N2 | -240 | 61* | 1 | -11 | -3 | -59
CCn1c(/C=C/N(C(C)=O)c2ccccc2)[n+](CC)c2ccc(Cl)cc21 | -7 | 1 | 2 | -2 | -1 | -1
CCOc1ccc(NC(=O)COC(=O)COc2cccc3c2OC(C)(C)C3)cc1 | -1 | 1 | -3 | 0 | -1 | -4
O=C(O)c1ccccc1C(=O)NCc1ccc(F)cc1 | -7 | -6 | 20* | -1 | 3 | -3
CC(=O)N1CCc2c(sc(NC(=O)CCS(=O)(=O)c3ccccc3)c2C(N)=O)C1 | 13 | -5 | 33* | -1 | 1 | -3
NS(=O)(=O)c1cc2c(cc1Cl)NC=NS2(=O)=O | -4 | -2 | 13* | 4 | 1 | 7
COc1cccc(/C=N/NC(=O)CCn2c3ccccc3c3ccccc32)c1 | 3 | -1 | -1 | -4 | -1 | -7
COc1cc(/C=N/NC(=O)c2[nH]nc3c2CCc2ccccc2-3)ccc1O | 4 | -5 | 0 | -6 | 1 | 12
COc1ccc(C2N3CC4(C)CN2CC(C)(C3)C4)cc1OC (stereo unspecified) | 0 | 0 | 6.4* | 3 | 1 | -8
OC[C@@H]1CCCN1Cc1cn(-c2ccccc2)nc1-c1ccc2c(c1)OCO2 | 5 | 0 | 1 | -4 | 5 | -13
O=C(Nc1cccc([N+](=O)[O-])c1)Nc1cccc([N+](=O)[O-])c1 | 10 | 0 | 10 | -3 | -1 | -17
O=C(COC(=O)c1ccc(O)cc1O)c1ccc2c(c1)OCO2 | 3 | -1 | 56* | 0 | -2 | 1
O=C(COc1ccc([N+](=O)[O-])cc1)NNC(=O)Nc1ccc([N+](=O)[O-])cc1 | 0 | -4 | -1 | -8 | 1 | 1
O=C(CN1C(=O)C2C3C=CC(C3)C2C1=O)NCc1ccc2c(c1)OCO2 (stereo unspecified) | -3 | 7 | 19* | -4 | 0 | 5
Cc1cc(/C=C2/C(=N)N3C(=NC2=O)SN=C3S(C)(=O)=O)c(C)n1-c1ccccc1F | -9 | -2 | 7 | -4 | 1 | 14
Cc1nn(C)c(C)c1CNC(=O)Nc1cccc(Cl)c1C | -3 | -4 | 3 | 1 | -2 | -1
N#C/C(=C\c1ccc(OCc2ccccc2)cc1)C(=O)Nc1nc2c(s1)CCN(Cc1ccccc1)C2 | -13 | 0 | 2 | -5 | 1 | 9
COC(=O)CSc1nnc(CCc2ccccc2)n1C | -1 | -1 | 11* | -6 | 0 | -7
CCCn1c(=N)c(C(=O)NC2CCCC2)cc2c(=O)n3cccc(C)c3nc21 | -7 | 0 | 5 | 5 | 0 | 4
CC(NC1CCCCC1)C(=O)NN=C(c1ccccc1)c1ccccc1 (stereo unspecified) | -6 | 1 | 130* | 3 | -3 | -2
CCc1ccccc1NC(=O)C1CCCN1S(=O)(=O)c1ccc2c(c1)n(C)c(=O)c(=O)n2C (stereo unspecified) | 2 | -1 | -3 | -2 | 1 | -8
CC(CCc1ccccc1)N1CCN(C)CC1 (stereo unspecified) | 2 | -1 | -2 | 2 | 1 | -7
CC(=O)Nc1cccc(C(=O)OCc2csc(CC(=O)Nc3ccccc3C)n2)c1 | 6 | -1 | -3 | -7 | -3 | -7
SMILES | eLon inh | RTF Ca sens act | LANA-H2B inh | Keap1 Nrf2 FP | C-LANA FP | Cardiac RTF inh
COCCCNC(=O)CNC(=S)N(Cc1ccc(F)cc1)C1CCCCC1 | -5 | 3 | 30* | -1 | 2 | -2
Cc1ccc(S(=O)(=O)Cc2ccc([N+](=O)[O-])cc2)cc1 | 11 | -1 | 16* | -2 | -4 | -8
CCC(NC(=O)C1C2C=CC(C2)C1C(=O)O)c1ccc(C)cc1 (stereo unspecified) | -1 | 1 | 104* | -3 | 0 | 1
CCN(CC)C1=CC2=CC(=C(C#N)C#N)CCC2CC1 (stereo unspecified) | i | + | -4 | -113 | -3 | i
CN(C)CCNC(=O)C1CC(=O)N(c2ccc(F)c(Cl)c2)C1 (stereo unspecified) | -11 | -4 | 94* | 3 | 0 | -4
O=C1c2ccccc2C(=O)N1CCCSc1nc2ccccc2o1 | -4 | -9 | 15* | -5 | -2 | -9
